Results as given in PubChem BioAssay (Tox21).
Results filed as inconclusive are left out. Calls of active or inactive are those of the source. Calls come from the whole dose curve; as a rule, active = well fitted curve in the direction sought with a large enough effect in the repeat runs; inconclusive = weak or mixed curves; inactive = no such curve, though single readings can be large; an effect the other way counts as inactive or inconclusive.

What was measured:
[1] = A CellTox Green Cytotoxicity Assay to monitor cytotoxicity in HepG2 cells - 8 hour (AID 1224890); details: CellTox Green fluorescence; series mostly up to 76.8 µM; note: nearly all actives have a fitted effect of over 45% in size
How it was run: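 Cytotoxicity was tracked as dead-cell DNA fluorescence in HepG2 cells treated with test compounds at 37 C; each time-point value comes from one kinetic series spanning 0, 8, 16, 24, 32 and 40 h.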

[2] = qHTS assay to identify small molecule antagonists of the estrogen receptor alpha (ER-alpha) signaling pathway using the BG1 cell line in the presence of 0.1 nM 17-beta-estradiol - cell viability counter screen (AID 1259241); details: VM7Luc4E2 (BG1) viability, CellTiter-Fluor protease, 22 h, 0.1 nM estradiol agonist added; series mostly up to 92.4 µM; note: nearly all actives have a fitted effect of over 40% in size
How it was run: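 Following 5 days in phenol red-free medium with charcoal-stripped serum, VM7Luc4E2 cells received test compounds alongside 0.1 nM 17beta-estradiol (final) at 37C for 22 hr. Live cells were then quantified via protease-substrate fluorescence.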

[3] = qHTS assay to identify small molecule antagonists of the androgen receptor (AR) signaling pathway using the MDA cell line in the presence of 0.5 nM R1881 - cell viability counter screen (AID 1259242); details: MDA-kb2 viability, CellTiter-Fluor protease fluorescence, 16 h; series mostly up to 92.4 µM; note: nearly all actives have a fitted effect of over 45% in size
How it was run: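 Cells seeded at 3,000/well and allowed 5 hr at 37C, 0% CO2 before compound transfer and R1881 (0.5 nM final) addition; 16 hr later, live-cell protease fluorescence indicated cytotoxicity.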

[4] = molecular target: Estrogen receptor (Homo sapiens) (UniProt P03372); test: qHTS assay to identify small molecule antagonists of the estrogen receptor alpha (ER-alpha) signaling pathway using the BG1 cell line in the presence of 0.1 nM 17-beta-estradiol (AID 1259244); details: VM7Luc4E2 (BG1) ERE-luciferase, antagonist mode, 0.1 nM E2, 22 h; series mostly up to 92.4 µM; note: nearly all actives have a fitted effect of over 50% in size
Estrogen receptor (Homo sapiens), sequence (P03372 whole entry, looked up): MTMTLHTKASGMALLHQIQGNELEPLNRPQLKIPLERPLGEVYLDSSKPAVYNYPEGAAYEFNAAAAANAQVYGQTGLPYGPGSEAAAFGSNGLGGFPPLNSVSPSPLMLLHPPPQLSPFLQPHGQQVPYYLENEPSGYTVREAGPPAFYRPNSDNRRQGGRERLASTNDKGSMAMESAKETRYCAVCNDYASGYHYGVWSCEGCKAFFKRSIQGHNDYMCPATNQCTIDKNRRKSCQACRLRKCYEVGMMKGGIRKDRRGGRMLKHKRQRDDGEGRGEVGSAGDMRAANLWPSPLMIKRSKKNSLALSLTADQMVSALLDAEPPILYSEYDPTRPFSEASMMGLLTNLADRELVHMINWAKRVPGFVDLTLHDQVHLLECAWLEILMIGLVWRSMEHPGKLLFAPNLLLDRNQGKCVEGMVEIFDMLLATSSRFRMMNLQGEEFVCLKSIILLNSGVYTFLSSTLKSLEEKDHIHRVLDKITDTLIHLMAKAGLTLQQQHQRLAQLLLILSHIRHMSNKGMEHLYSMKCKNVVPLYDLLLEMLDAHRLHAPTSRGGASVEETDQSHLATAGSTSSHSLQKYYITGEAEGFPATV
How it was run: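 Luciferase signal from VM7Luc4E2 ERE-reporter cells, co-dosed with test compound and 0.1 nM final 17beta-estradiol for 22 h, read with ONE-Glo.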

[5] = qHTS assay to identify small molecule HDAC inhibitors (AID 1259364); details: HCT-116 HDAC-Glo I/II luminescence, 2 h; series mostly up to 92.4 µM;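 note: wild-type HCT-116 cells with endogenous class I/II HDAC activity; top concentration of the series differs between compounds; nearly all actives have a fitted effect of over 45% in size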
How it was run: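 HCT-116 wt cells, 1,500/well, overnight attach. Compounds (DMSO) 2 h, 37 °C. HDAC-Glo I/II, 30 min RT. Luminescence.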

[6] = qHTS assay to identify small molecule HDAC inhibitors - cell viability counter screen (AID 1259365); details: HCT-116 viability, CellTiter-Glo ATP luminescence, 2 h; series mostly up to 92.4 µM; note: nearly all actives have a fitted effect of over 50% in size
How it was run: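 HCT-116 wild-type, overnight attachment; 2hr drug exposure, 37C; CellTiter-Glo luminescent ATP readout after 30min RT.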

[7] = qHTS assay to identify small molecule agonists of the sonic hedgehog signaling (Shh) pathway - cell viability counter screen (AID 1259366); details: NIH/3T3 Gli1-Luc viability, CellTiter-Fluor, 24 h; series mostly up to 92.4 µM; note: nearly all actives have a fitted effect of over 50% in size
How it was run: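 Compounds in DMSO were pin-transferred onto 3T3 Gli1-Luc cells that had settled 4hr; plates then stood 24hr at 37C and 5% CO2. One hour before the end, CellTiter-Fluor was added and fluorescence recorded.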

[8] = qHTS assay to identify small molecule antagonists of the sonic hedgehog signaling (Shh) pathway - cell viability counter screen (AID 1259367); details: NIH/3T3 Gli1-Luc viability, CellTiter-Fluor, 24 h; series mostly up to 92.4 µM; note: nearly all actives have a fitted effect of over 55% in size
How it was run: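 Cytotoxicity was assessed in parallel with Shh reporter activity by measuring live-cell protease fluorescence (CellTiter-Fluor) in NIH/3T3 cells stably carrying Gli1-Luc, treated with compound under conditioned medium stimulation for 23 hr plus 1 hr reagent incubation.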

Measured: Potency

COC(OC)(C(=O)c1ccccc1)c1ccccc1
inactive: [1] | [2] | [3] | [4] | [5] | [6] | [7] | [8]

O=Cc1c(Cl)cccc1Cl
inactive: [1] | [2] | [3] | [4] | [5] | [6] | [7] | [8]

CC#N
inactive: [1] | [2] | [3] | [4] | [5] | [6] | [7] | [8]

CC(C)C(=O)O
inactive: [1] | [2] | [3] | [4] | [5] | [6] | [7] | [8]

O=C1NCCN1
inactive: [1] | [2] | [3] | [4] | [5] | [6] | [7] | [8]

OCCSc1ccccc1
inactive: [1] | [2] | [3] | [4] | [5] | [6] | [7] | [8]

COc1cc2[nH]c(=O)[nH]c(=O)c2cc1OC
inactive: [1] | [2] | [3] | [4] | [5] | [6] | [7] | [8]

Cc1nc2ccccc2s1
inactive: [1] | [2] | [3] | [4] | [5] | [6] | [7] | [8]

CC(C)(CCl)c1ccccc1
inactive: [1] | [2] | [3] | [4] | [5] | [6] | [7] | [8]

CCCCCCCCCCCC[N+](C)(C)CC(=O)[O-]
inactive: [1] | [2] | [3] | [4] | [5] | [6] | [7] | [8]

CCCCC(CC)C(=O)OCCOCCOCCOCCOC(=O)C(CC)CCCC (configuration not stated)
inactive: [1] | [2] | [3] | [4] | [5] | [6] | [7] | [8]

C=CC(C)(O)CCCC(C)CCCC(C)CCCC(C)C (configuration not stated)
inactive: [1] | [2] | [3] | [4] | [5] | [6] | [8]

C[C@]12CCC(=O)C=C1C=C[C@@H]1[C@@H]2CC[C@@]2(C)[C@H]1CC[C@@]21CCC(=O)O1
inactive: [1] | [2] | [3] | [5] | [6] | [7] | [8]
